Compound activity from PubChem BioAssay.
This excerpt belongs to a sample that is enriched for hits.
SF-1 inh = SF-1 (human) inhibition; Q13285; CHO-K1 Gal4-SF-1 LBD luciferase reporter; inhibition, % at 10 µM; 65,000 tested, 0.55% active; AID 525;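 active = inhibition above the mean inhibition of all tested compounds plus 3 SD, cut at about 48% in these data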;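 note: 0% = SF-1 transfected cells with DMSO and 100% = mock-transfected cells lacking SF-1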
Target sequence (Q13285 whole entry, looked up, the tested form may be a part): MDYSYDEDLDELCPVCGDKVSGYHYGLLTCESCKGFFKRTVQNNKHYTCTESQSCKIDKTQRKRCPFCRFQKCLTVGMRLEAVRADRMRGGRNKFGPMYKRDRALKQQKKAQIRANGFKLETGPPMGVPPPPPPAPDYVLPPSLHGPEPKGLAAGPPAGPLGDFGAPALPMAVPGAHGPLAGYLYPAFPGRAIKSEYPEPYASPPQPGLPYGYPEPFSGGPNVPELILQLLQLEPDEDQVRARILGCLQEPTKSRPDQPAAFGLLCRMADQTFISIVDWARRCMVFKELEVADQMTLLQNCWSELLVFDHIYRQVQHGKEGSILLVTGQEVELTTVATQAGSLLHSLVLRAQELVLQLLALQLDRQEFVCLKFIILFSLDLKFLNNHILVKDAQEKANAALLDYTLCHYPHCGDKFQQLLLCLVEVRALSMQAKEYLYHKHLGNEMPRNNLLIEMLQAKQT
* = called active by the depositor.

SMILES | SF-1 inh
CCCC(c1nnnn1CCOC)N1CCN(c2cccc(OC)c2)CC1 (stereo not given) | -0.4
CS(=O)(=O)c1nc(-c2cccs2)cc(C(F)(F)F)n1 | 70.3*
Cc1ccc(-c2cc3nc(C)cc(NCc4ccco4)n3n2)cc1 | -50.9
Cc1ccc(Nc2nc3nonc3[nH]c2=O)cc1 | -31.0
O=C(CCc1nc(-c2ccccc2F)no1)NCCc1ccccc1Cl | -2.1
CCSC1=C(C#N)C(c2ccccc2OC)CC(=O)N1 (stereo not given) | -5.9
CC(=O)c1ccc(N2CCN(c3ccc(C(F)(F)F)cn3)CC2)cc1 | 57.8*
Cc1ccc(OCC(=O)Nc2ccc(N3CCOCC3)cc2)cc1 | -1.5
COc1ccc(CCNc2nnc(Sc3nnnn3-c3ccccc3)s2)cc1OC | 68.5*
CCN(CC)C(=O)c1cc(-c2ccc(Br)cc2)on1 | -55.8
CCn1c(SCC(=O)NCCOc2ccccc2)nc2ccccc2c1=O | 6.9
Cc1ccc(-c2nc(-c3ccccc3)no2)c(Cl)c1 | 69.6*
Cc1cc(C)n(-c2nc3c(c(=O)[nH]c(=O)n3C)n2CC(C)C)n1 | -29.3
Cc1cc(C(=O)CNCc2ccco2)c(C)n1-c1ccc(F)cc1 | -52.9
CCOC(=O)C(NC(=O)c1ccccc1)(N1CCCC1=O)C(F)(F)F (stereo not given) | 7.6
Cc1ccc2cc3cc(C(=O)N(C)C4CCCCC4)oc3nc2c1 | -76.8
c1ccc(/N=C2\N=C(Nc3ccccn3)c3ccccc32)nc1 | 86.5*
Cc1c(C(=O)Nc2ccccn2)oc2ccccc12 | -68.7
Cc1csc(NC(=O)Cc2nn(C)c(=O)c3ccccc23)n1 | 54.1*
COC(=O)c1ccc(CSc2nc3c(cnn3-c3ccccc3)c(=O)[nH]2)o1 | -0.2
CCOc1ccc2[nH]c(=O)c(CN(CCO)C(=O)c3ccc(F)cc3)cc2c1 | -10.5
CCOC(=O)C1=C(C)N(C)C(C)=C(C(=O)OCC)C1c1cccnc1 | -15.5
Cn1c(NC(=O)c2ccccc2F)cc(=O)n(C)c1=O | -17.0
CC(C)Nc1nc(SCC(=O)Nc2ccccc2)nc(N2CCOCC2)n1 | -2.6
CCOC(=O)NCCc1ccc(OC)cc1 | 5.4
SMILES | SF-1 inh
CCc1nc(NCc2ccccn2)c2oc3ccccc3c2n1 | 14.0
Cc1c(CCC#N)c(N2CCN(C3CCCCC3)CC2)n2c(nc3ccccc32)c1C#N | -0.7
CCOC(=O)Cn1nnc(-c2cccc(OC)c2)n1 | 5.9
Cn1c2c(c(=O)n(C)c1=O)C(c1cc3c(cc1Br)OCO3)CC(=O)N2 (stereo not given) | 15.0
COC(=O)c1ccc2c(=O)n(CCN3CCOCC3)c(SCC(=O)c3ccccc3)nc2c1 | -7.7
O=C(c1cc2c(=O)oc3ccccc3c2s1)N1CCN(c2ncccn2)CC1 | -3.6
CCSc1nc2c(cnn2-c2ccc(C)cc2)c(=O)[nH]1 | -10.2
COc1ccc2[nH]c(=O)c(CN(C(=O)c3ccco3)C3CCCCC3)cc2c1 | 10.0
c1ccn2c(SCc3cn4ccsc4n3)nnc2c1 | -70.7
COc1ccc(-c2ccc(-c3nnn(CC(C)=O)n3)cc2)cc1 | -89.6
COc1cc(-c2nnc3sc(-c4cccnc4)nn23)cc(OC)c1OC | 17.8
C=CCOC(=O)c1[nH]c2c(c1C)C(=O)CC(c1cc(OC)c(OC)c(OC)c1)C2 (stereo not given) | 52.4*
COc1ccc(C(=O)Nc2nc3ccccc3[nH]2)cc1OC | -50.2
O=C1CC(NCCN2CCOCC2)C(=O)N1Cc1ccc(N2CCCC2=O)cc1 (stereo not given) | -3.6
CCOC(=O)N1CCN(C(=O)CN2C(=O)CC(C)(C)S(=O)(=O)c3ccccc32)CC1 | -3.9
CCOC(=O)CC(=O)CSc1nnc2c(n1)[nH]c1ccccc12 | -53.2
CCCc1nnc(SCc2ccc(OCC)cc2)n1N | 6.1
O=C(c1ccc(Cl)cc1)N1CCCCC(Sc2nnc(-c3ccc4c(c3)OCO4)o2)C1=O (stereo not given) | 89.2*
Cc1cccc(-c2nc(C#N)c(NC3CCCCC3)o2)c1 | -49.6
O=C(Nc1ccc(-c2cn3ccsc3n2)cc1)c1ccc(F)c(S(=O)(=O)N2CCOCC2)c1 | -57.1
COc1ccc2[nH]c3nc(SC(C)C)nnc3c2c1 | 62.7*
Cn1nc(C(=O)NCC2CCCO2)c2ccccc2c1=O (stereo not given) | 5.9
Cc1ccc(-n2ncc3c(N4CCCC4)ncnc32)c(C)c1 | -66.0
O=C(NCc1ccco1)c1ccc2nc3sc4c(c3c(=O)n2c1)CCCC4 | 60.0*
COc1ccc2sc(NC(=O)CC(C)C)nc2c1 | -65.5
SMILES | SF-1 inh
CCC1Oc2ccccc2N(CC(=O)Nc2ccccc2OC)C1=O (stereo not given) | -2.6
Nc1c(C(=O)Nc2ccc(Cl)cc2)oc2ccccc12 | -105.7
CCOC(=O)C1=C(C)Nc2ncnn2C1/C=C/c1ccccc1 (stereo not given) | 0.6
CCOC(=O)C(C(=O)OCC)C(=O)c1cc(OC)c(OC)c(OC)c1 | -1.0
COCCn1c(SCC(=O)c2ccccc2)nc2c(c1=O)SC(C)C2 (stereo not given) | 2.7
O=C(OCC(=O)N1CCCCCC1)c1cccs1 | -54.8
CCN(CC)c1ccc2cc(-c3nnc(-c4ccncc4)o3)c(=O)oc2c1 | -73.2
COc1ccc2nc(NC(=O)c3ccc(-n4nc(C)cc4C)cc3)sc2c1 | 15.0
O=C1c2ccccc2C(=O)C1c1ccc2ccccc2n1 | 72.1*
O=C(Oc1ccc2c(c1)OCO2)c1cc2c(s1)CCC2 | 8.2
CCN1CCc2c(sc3c2c(NCc2ccco2)nc2nnnn23)C1 | -2.4
COc1ccc(C)cc1Cn1c(S(C)(=O)=O)nc2ccccc21 | 2.7
